Experimental data reported in PubChem BioAssay (NCI).
About 83,000 compounds went through this panel and 20% of them were active in at least one assay; those are over-represented in the sample as a whole.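 Method: cells in 96-well plates; compound added at one concentration; 48 h incubation; percent growth measured; values under 10 scored active.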 Values without a mark were called inactive. Calls of active or inactive are those of the source.

Tests used:
Test in all cases: NCI-60 one-dose screen, 48 h (100 = growth as untreated, 0 = no growth, -100 = all killed)
Conditions in all cases: 10 µM unless noted
HCT-15 colon = system: HCT-15 colon
HT29 colon = system: HT29 colon
SNB-75 CNS = system: SNB-75 CNS
SNB-19 CNS = system: SNB-19 CNS
U251 CNS = system: U251 CNS
PC-3 prostate = system: PC-3 prostate
SK-MEL-5 melanoma = system: SK-MEL-5 melanoma
UACC-62 melanoma = system: UACC-62 melanoma
SK-MEL-28 melanoma = system: SK-MEL-28 melanoma

Compound | growth (HCT-15 colon) | growth (HT29 colon) | growth (SNB-75 CNS) | growth (SNB-19 CNS) | growth (U251 CNS) | growth (PC-3 prostate) | growth (SK-MEL-5 melanoma) | growth (UACC-62 melanoma) | growth (SK-MEL-28 melanoma)
CC(=O)Nc1cccc(Nc2nccc(N[C@@H](C)c3ccccc3)n2)c1 | 7.75% (active) | 2.53% (active) | 7.86% (active) | 25.6% | 24.4% | 30.5% | -31% (active) | 20.6% | 49.4%
O=C(N=Nc1c(O)[nH]c2ccc(Cl)cc12)c1ccc2nc(-c3ccccc3)[nH]c2c1 | 95.4% | 57.4% | 91.7% | -52.5% (active) | -71.3% (active) | 51.1% | 94.3% | 21.7% | 44.3%
Cc1ccc2c(N)c(C(=O)Nc3ccc(-c4ccccc4)cc3)sc2n1 | 58.7% | 84.3% | 53.8% | 63.5% | 85.2% | 68.5% | 20.3% | 72.2% | 85.1%
c1ccc(-c2csc(Nc3cccc(Nc4nc(-c5ccccc5)cs4)c3)n2)cc1 | 30.5% | 39.4% | 48.6% | 58% | 51.2% | 32.1% | 21% | 50.3% | 60.9%
C/C(=N\N=C1/C(=O)Nc2ccc(Cl)cc21)c1ccc2c(c1)Nc1ccccc1S2 | 0.895% (active) | -31.1% (active) | 8.6% (active) | 18.7% | -32.1% (active) | -5.59% (active) | -15.6% (active) | 13.5% | -48.9% (active)
N#Cc1ccc(C(=O)Nn2c(N)cc3ccccc3c2=O)cc1 | 103% | 103% | 111% | 94.6% | 98% | 94.6% | 99.4% | 86.1% | 104%
S=c1c2ccccc2nc2n1CCc1c-2[nH]c2ccccc12 | 68.9% | 78.8% | 0.815% (active) | 16.1% | 73.8% | 60.8% | 67% | 64.1% | 74.8%
Cc1cc(C)cc(C(=O)Nc2cccc(-c3cn(-c4ccc(S(N)(=O)=O)cc4)nn3)c2)c1 | 79% | 80.4% | -7.62% (active) | -27.9% (active) | 10.9% | 83% | 24.4% | 12.2% | 62.4%
COc1cc2oc(-c3cccc(C(=O)Nc4ccc(Cl)cc4)c3)cc(=O)c2c(OCCNC(=O)[C@H](CCC(=O)OC(C)(C)C)NC(=O)OC(C)(C)C)c1OC | 100% | 108% | 74.2% | 94.8% | 96.8% | 83.5% | 89.3% | 82% | 99.2%
O=C1NC(=O)c2c1c1c3cc(Br)ccc3[nH]c1c1oc3ccc(F)cc3c21 | 21.5% | 36.4% | -11.6% (active) | -16.9% (active) | -55.5% (active) | -66% (active) | 2.9% (active) | 0.264% (active) | -20.7% (active)
COc1cc(NC(=O)c2cccc(C3CCc4c(cc(OC)c(OC)c4OC)O3)c2)cc(OC)c1OC (stereo unspecified) | 7.46% (active) | 3.59% (active) | 11.5% | 27.1% | 13.5% | 18.2% | -58% (active) | -28.6% (active) | 38.9%
CC1=C(C(=O)c2ccccc2)C(c2cccc(Cl)c2Cl)n2c(nc3ccccc32)N1 (stereo unspecified) | 68.7% | 54.6% | 43% | 39.3% | 16.9% | 45% | 54.5% | 36.6% | 90.2%
COc1cc2oc(-c3cccc(C(=O)Nc4ccc(Cl)cc4)c3)cc(=O)c2c(OCCNC(=O)[C@@H](N)CCC(=O)O)c1OC | 78% | 50.6% | 86.4% | 93.6% | 87.4% | 79% | 83.6% | 100% | 78.8%
COc1ccc2cc([C@H](C)C(=O)N/N=C/c3ccc(Br)cc3)ccc2c1 | 101% | 106% | 71.4% | 98.8% | 100% | 106% | 99.9% | 95.6% | 108%
S=C(Nc1ccc(OCc2nc3ccccc3[nH]2)cc1)NC1CCCCC1 | 106% | 102% | 99.1% | 94% | 97% | 95.8% | 92.3% | 77.6% | 85.2%
Cc1cc2nc3c4ccccc4n(CCNCCN(C)C)c3nc2cc1C | 8.66% (active) | -40.1% (active) | 43.4% | 35.3% | 36.5% | 18.2% | -88.9% (active) | -87.8% (active) | -68.4% (active)
CC(=O)Nc1ccc(-c2nc3cc(-c4ccc(O)cc4)ccc3n2C)cc1 | 36.8% | 53.6% | 44.1% | 68.8% | 59.9% | 74.6% | 78.3% | 51.4% | 74.3%
COc1cc(-c2ccc(/C=N/NC(=O)c3[nH]c4ccc(Br)cc4c3-c3ccccc3)o2)cc(OC)c1OC | 69.2% | 96.4% | 74.4% | 52.4% | 40.6% | 68.8% | 92.2% | 77.2% | 86.8%
COc1cc(/C=C/C(=O)c2ccc(C)cc2)ccc1Oc1nc(Nc2ccc(F)cc2)nc(N(C)C)n1 | 17.3% | 44.1% | 50.8% | 23.4% | 11.3% | 50.8% | 30.5% | 42.1% | 73.4%
Cc1c(C(=O)NNC(=O)Nc2ccc(Cl)cc2)nnn1-c1ccc(Br)cc1 | 97% | 97.2% | 90.2% | 91.4% | 104% | 103% | 99.4% | 88.7% | 96.5%
CN1CCN(/C(=N\c2sc(-c3ccccc3)nc2-c2ccccc2)c2ccccc2)CC1 | 16.7% | 9.91% (active) | 90% | 100% | 86% | 56.8% | 75% | 75.7% | 57.7%
CC(=O)Oc1ccc(/C=C/C(=O)N[C@@H](Cc2ccccc2)C(O)C(=O)NCc2ccccc2)cc1OC(C)=O (stereo partly specified) | 78.1% | 113% | 61.3% | 83.5% | 73.8% | 76.9% | 81.8% | 96.1% | 88.4%
COc1cc(CNC(=O)/C=C/c2ccc3c(c2)OCO3)ccc1OCc1cn(-c2cccc(C(F)(F)F)c2)nn1 | 38.2% | 17.6% | 41.1% | 33.1% | -32.9% (active) | 0.703% (active) | 33.2% | -29.2% (active) | 5.76% (active)
N#Cc1c(-c2ccccc2Cl)cc(-c2ccc3ccccc3c2)[nH]c1=O | 63.2% | 108% | -37.1% (active) | 17% | -2.47% (active) | 60.6% | 79.4% | 52.7% | 67.9%
N#Cc1c(-c2cccc(Cl)c2Cl)cc(-c2ccc3ccccc3c2)[nH]c1=O | 69.6% | 121% | -12.7% (active) | 39.2% | 6.58% (active) | 44.4% | 85.7% | 76.2% | 92.8%
COc1cc(C2CC(c3cc(OC)c(OC)c(OC)c3)=NN2C(C)=O)ccc1OCc1ccc(F)cc1 (stereo unspecified) | 42.5% | 28.1% | 79.5% | 60.9% | 59.9% | 27.7% | 29.7% | 52% | 73.2%
CCN1C(=O)N(CC)C2NNC(Sc3c(C(=O)O)c4ccccc4n(C4CCCC4)c3=O)=NC21 (stereo unspecified) | 14.7% | 0.444% (active) | 20.9% | 38.8% | 8.79% (active) | 36.3% | 13.8% | 47.4% | 54.8%
COCOc1ccc2c(=O)c(C)c(C(=O)N[C@@H](Cc3ccccc3)C(O)C(=O)NCCc3ccc(OC)cc3)oc2c1 (stereo partly specified) | 102% | 113% | 125% | 96% | 106% | 110% | 99.4% | 102% | 124%
COc1ccc(NC(=O)c2sc3nc(C(C)C)ccc3c2N)cc1 | 69.5% | 73.6% | 104% | 91.4% | 84.6% | 71.7% | 44.6% | 85.6% | 94%
